Measured values published in PubChem BioAssay.
Values joined by “and” are separate entries in the source; they are usually repeats but may differ in a detail not shown here. Identical values can stand only once. Active and inactive are the calls of the source. Cut-off read from the data, not from the text of the source, unless noted: active = parasite load remaining mostly below about 12% (no sharp cut-off); inactive = mostly above about 10%.

How the values were obtained:
[1] = P. berghei load reduction in hepatocytes – cell-based, HepG2, luciferase luminescence, HepG2 viability, primary screen (AID 624349);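 note: 100% = mean of DMSO negative control wells on the same plate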; conditions: P. berghei liver stage in HepG2, luciferase luminescence, concentration not given here; parasite load remaining: stronger effect = lower value; viability: measured here: HepG2 viability without parasites
[2] = test system: Hepatitis C virus NS3 helicase; experiment: blockers of NS3h binding to ssDNA – biochemical, fluorescence polarization, LOPAC1280 library, primary screen (AID 687035; in the data active = inhibition above about 37%); conditions: Purified HCV NS3 helicase, Cy5-dT15 ssDNA binding fluorescence polarization; stronger effect = higher value; concentration not given here
[3] = compounds altering Cy5-DNA-NS3h complex signal – biochemical, LOPAC1280, artefact control for HCV NS3 helicase inhibitor project (AID 687037; call rule not given here); conditions: Cy5-DNA-NS3h complex fluorescence interference counterscreen
[4] = Wnt pathway potentiators raising nuclear beta-catenin – imaging, WNT3A-conditioned medium, mouse C2C12, NPC library, primary screen (AID 1117326; in the data active = nuclear beta-catenin stimulation mostly above about 4.2%, no sharp cut-off; inactive = mostly below about 10%); conditions: stronger effect = higher value
[5] = stimulators of insulin release from INS-1E, primary screen, cell-based, 5 mM glucose, NPC library (AID 1117329;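 active = compound raises insulin release from rat beta cells at 5 mM glucose, no numeric limit stated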); conditions: rat INS-1E insulin secretion, at 10 µM, stronger effect = higher value
[6] = growth inhibition of GSK3B-pretreated HCT116 cells – cell-based, CellTiter-Glo, 0.2 to 20 µM (AID 1117336;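 active = compounds lowering colon cancer cell viability after pretreatment blocking the GSK3B kinase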); conditions: HCT116 viability after GSK3B inhibitor, at 20 µM, stronger effect = higher value
[7] = inhibition of endothelial tube formation, primary screen, imaging, VEGF stimulated, CD31 staining, tube area, NPC library (AID 1117340;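 active = compound that reduces growth-factor-driven endothelial tube area in a mixed cell culture, no cutoff stated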); conditions: VEGF-stimulated ADSC/ECFC co-culture, at 10 µM, stronger effect = higher value
[8] = GLP1 release stimulators, primary, NCI-H716, NPC library (AID 1117341;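 active = compound raises GLP1 secretion from the human gut endocrine cells, with no numeric limit stated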); conditions: NCI-H716 cells, at 10 µM, stronger effect = higher value
[9] = HCT116 colon cancer cell growth inhibition, primary screen, CellTiter-Glo luminescence, NPC library (AID 1117342;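 active = compounds that lower survival of HCT116 colon cancer cells in the luminescence readout, no numeric limit stated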); conditions: at 20 µM (top of the series)
[10] = reduced SW480 viability measured with CellTiter-Glo, NPC library, primary (AID 1117343;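 active = compounds that lower viability of the colon cancer cells in the luminescence readout, with no numeric limit stated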); conditions: CellTiter-Glo luminescence; at 20 µM (top of the series)
[11] = NPC library primary testing for decreased DLD-1 cell viability via CellTiter-Glo (AID 1117346;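 active = compounds that lower survival of DLD-1 colon cancer cells in the luminescence readout, no cutoff given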); conditions: DLD-1 viability, CellTiter-Glo luminescence; at 20 µM (top of the series)
[12] = biological target: 6-phosphogluconate dehydrogenase, decarboxylating (Homo sapiens) (UniProt P52209); experiment: inhibition of human phosphogluconate dehydrogenase – biochemical, recombinant enzyme, NADPH absorbance, primary screen (AID 1159550;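 active = at least 20% inhibition of 6-phosphogluconate dehydrogenase activity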); conditions: recombinant 6PGD, NADPH absorbance 341 nm; at 10 µM; stronger effect = higher value
Sequence of 6-phosphogluconate dehydrogenase, decarboxylating (Homo sapiens) (P52209 whole entry, looked up): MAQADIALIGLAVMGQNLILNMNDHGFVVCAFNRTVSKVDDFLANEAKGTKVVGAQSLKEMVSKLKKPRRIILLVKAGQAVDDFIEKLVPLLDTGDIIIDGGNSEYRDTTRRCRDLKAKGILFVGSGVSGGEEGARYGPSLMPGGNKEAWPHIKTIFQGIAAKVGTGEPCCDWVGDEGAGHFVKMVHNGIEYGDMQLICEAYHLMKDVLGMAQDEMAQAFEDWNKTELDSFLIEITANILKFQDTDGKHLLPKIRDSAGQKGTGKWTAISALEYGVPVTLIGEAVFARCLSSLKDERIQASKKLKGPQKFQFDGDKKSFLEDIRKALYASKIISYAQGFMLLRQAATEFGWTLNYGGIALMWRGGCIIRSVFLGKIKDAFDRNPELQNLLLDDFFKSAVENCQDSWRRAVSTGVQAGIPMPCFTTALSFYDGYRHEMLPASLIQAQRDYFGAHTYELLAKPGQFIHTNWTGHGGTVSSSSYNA

| Compound | parasite load remaining [1] | viability [1] | inhibition [2] | fluorescence ratio (interference) [3] | nuclear beta-catenin stimulation ([4]; at 10 µM) | nuclear beta-catenin stimulation ([4]; stimulation, at 2 µM) [%] | insulin secretion stimulation [5] | viability decrease [6] | tube area decrease [7] | GLP1 secretion stimulation [8] | inhibition of viability [9] | viability decrease (inhibition) [10] | viability decrease (inhibition) [11] | inhibition [12] |
| --- | --- | --- | --- | --- | --- | --- | --- | --- | --- | --- | --- | --- | --- | --- |
| NC(=O)c1ncn([C@@H]2O[C@H](CO)[C@@H](O)[C@H]2O)n1 | 64.8% (inactive) and 245% (inactive) and 27% (inactive) | 80.3% and 108% and 67% | -6% (inactive) | 0.9 (inactive) | 1.7% (inactive) | 2.6 | 0% (inactive) | -32.4% (inactive) | 25.6% (inactive) | 0.7% (inactive) | -15.3% (inactive) | -29.6% (inactive) | 11.6% (inactive) | 16.1% (inactive) |
| O=c1c(O)c(-c2ccc(O)c(O)c2)oc2cc(O)cc(O)c12 | 49.9% (inactive) and 67.9% (inactive) | 108% and 73.7% | 2% (inactive) | 0.9 (inactive) | 2.6% (inactive) | 1.7 | -2.9% (inactive) | 81.4% (active) | 42.7% (active) | 5.9% (inactive) | 4.5% (inactive) | 70.2% (active) | 46.2% (inactive) | 26.1% (active) |
| Cn1c(=O)c2c(ncn2C)n(C)c1=O | 89.2% (inactive) and 70.9% (inactive) | 73.1% and 94.9% | -2% (inactive) | 1 (inactive) | 0.2% (inactive) | 3.1 | 4.3% (inactive) | -1.7% (inactive) | 16.4% (inactive) | -0.2% (inactive) | -8.8% (inactive) | -11.7% (inactive) | 7.2% (inactive) | 8.55% (inactive) |
| CN(C)CCOC(=O)COc1ccc(Cl)cc1 | 72.9% (inactive) and 143% (inactive) | 96.7% and 93.9% | 0% (inactive) | 1 (inactive) | -0.6% (inactive) | 1 | 1.2% (inactive) | -0.8% (inactive) | -34.4% (inactive) | 1.2% (inactive) | 7.1% (inactive) | -16% (inactive) | -7.4% (inactive) | 17.7% (inactive) |
| CO[C@@]1(NC(=O)CSCC#N)C(=O)N2C(C(=O)O)=C(CSc3nnnn3C)CS[C@@H]21 | 86% (inactive) | 102% | -5% (inactive) | 1 (inactive) | 0.4% (inactive) | 0.7 | -1.4% (inactive) | -2.9% (inactive) | -0.3% (inactive) | -2.4% (inactive) | -6.4% (inactive) | -7.4% (inactive) | -14.4% (inactive) | -6.33% (inactive) |
| C[C@H]1O[C@@H](n2cc(F)c(=O)[nH]c2=O)[C@H](O)[C@@H]1O | 43.4% (inactive) | 83% | -1% (inactive) | 1 (inactive) | 1.3% (inactive) | 0.4 | -1.2% (inactive) | 29.5% (inactive) | 22.2% (inactive) | -2.6% (inactive) | 59.6% (active) | 20.6% (inactive) | 8.35% (inactive) | -6.33% (inactive) |
| CN(C)CCc1c[nH]c2ccc(CS(=O)(=O)N3CCCC3)cc12 | 135% (inactive) | 87.9% |  |  | 1.7% (inactive) | 1.6 | 2.7% (inactive) | -11% (inactive) | 8.7% (inactive) | 1.2% (inactive) | 1.33% (inactive) | 28.9% (inactive) | -7.1% (inactive) | -1.67% (inactive) |
| CC(=O)OCC1=C(C(=O)O)N2C(=O)[C@@H](NC(=O)Cc3cccs3)[C@H]2SC1 | 98.3% (inactive) and 75.9% (inactive) and 62% (inactive) | 104% and 75.3% and 99.8% | 0% (inactive) | 1 (inactive) | 2.4% (inactive) | 4.2 | 3.6% (inactive) | 33.1% (inactive) | -3.9% (inactive) | 2.4% (inactive) | 2.9% (inactive) | -15.1% (inactive) | -1% (inactive) | 4.29% (inactive) |
| CCCCOC(=O)c1ccc(N)cc1 | 111% (inactive) and 65.2% (inactive) | 96.4% and 75.1% and 101% |  |  | -0.2% (inactive) | 1 | 0.4% (inactive) | 27.7% (inactive) | 20.7% (inactive) | 0.1% (inactive) | -21.1% (inactive) | 118% (active) | 59.9% (active) | -3.52% (inactive) |
| Cn1cnc2c1c(=O)[nH]c(=O)n2C | 101% (inactive) and 137% (inactive) and 62.6% (inactive) | 101% and 74.3% and 103% | -5% (inactive) | 1 (inactive) | 0.9% (inactive) | 1 | 2.3% (inactive) | 5% (inactive) | 15.1% (inactive) | -0.4% (inactive) | 6.3% (inactive) | -8.1% (inactive) | -19.1% (inactive) | -1.33% (inactive) |
| CCN(CC)CCOC(=O)C(c1ccccc1)C1CCCCC1 (centres undefined) | 67.5% (inactive) and 28.1% (inactive) | 92.4% and 69.7% |  |  | 5% (inactive) | 0.5 | 18.2% (inactive) | -99.4% (inactive) | 14.5% (inactive) | 2.9% (inactive) | 25% (inactive) | 36.2% (inactive) | 48.4% (inactive) | 9.92% (inactive) |
| Cc1oncc1C(=O)Nc1ccc(C(F)(F)F)cc1 | 174% (inactive) and 159% (inactive) and 30% (inactive) | 94.2% and 84.7% and 88.5% | -2% (inactive) | 1 (inactive) | 15.4% (inactive) | 3.9 | -1.5% (inactive) | 40% (inactive) | 32% (inactive) | 9% (inactive) | 38.7% (inactive) | 39.1% (inactive) | 22% (inactive) | -7% (inactive) |
| C#CCN(C)Cc1ccccc1 | 33.9% (inactive) and 101% (inactive) and 59.8% (inactive) | 48.5% and 89.5% and 94.1% | -3% (inactive) | 1 (inactive) | 2.1% (inactive) | 3.2 | 4.5% (inactive) | 23.6% (inactive) | 3.1% (inactive) | 2.3% (inactive) | 2.23% (inactive) | -22.7% (inactive) | 2.6% (inactive) | 0.126% (inactive) |
| Nc1c2c(nc3ccccc13)CCCC2O (centres undefined) | 125% (inactive) and 39.9% (inactive) | 110% and 112% | -4% (inactive) | 1 (inactive) | -0.8% (inactive) | -0.9 | 11.8% (inactive) | 5.9% (inactive) | 16.1% (inactive) | 8.3% (inactive) | 3.6% (inactive) | 26.9% (inactive) | -22.2% (inactive) | 7.08% (inactive) |
| CC(=O)OC/C=C(C)/C=C/C=C(C)/C=C/C1=C(C)CCCC1(C)C | 135% (inactive) and 40.4% (inactive) | 96.6% and 98.5% |  |  | 3.8% (inactive) | 3.9 | 3% (inactive) | -11.9% (inactive) | 0.2% (inactive) | 5.9% (inactive) | 2.7% (inactive) | -5.5% (inactive) | -3.2% (inactive) | -10.8% (inactive) |
| NC(=O)NO | 113% (inactive) and 59.4% (inactive) | 74.6% and 101% | -3% (inactive) | 1 (inactive) | -0.1% (inactive) | 4 | 0% (inactive) | 48.8% (inactive) | 4.9% (inactive) | -2% (inactive) | 23.9% (inactive) | 8.5% (inactive) | -7.1% (inactive) | -7.1% (inactive) |
| Nc1nc2c(c(=O)[nH]1)N(C=O)C(CNc1ccc(C(=O)N[C@@H](CCC(=O)O)C(=O)O)cc1)CN2 (some centres undefined) | 101% (inactive) and 95.5% (inactive) and 64.5% (inactive) | 96.6% and 70.1% and 99.2% |  |  | 1.7% (inactive) | 4.1 | 3.9% (inactive) | 19.3% (inactive) | 1.3% (inactive) | 0.8% (inactive) | -11.6% (inactive) | 24.4% (inactive) | -9.9% (inactive) | -1.29% (inactive) |
| Cc1ccc(C(=O)Nc2ccc(S(=O)(=O)O)c3cc(S(=O)(=O)O)cc(S(=O)(=O)O)c23)cc1NC(=O)c1cccc(NC(=O)Nc2cccc(C(=O)Nc3cc(C(=O)Nc4ccc(S(=O)(=O)O)c5cc(S(=O)(=O)O)cc(S(=O)(=O)O)c45)ccc3C)c2)c1 | 42.8% (inactive) and 57% (inactive) | 89.5% and 106% | 96% (active) | 1 (inactive) | -3.6% (inactive) | -0.5 | 1.6% (inactive) | -23.9% (inactive) | 6% (inactive) | 36.3% (active) | -17.7% (inactive) | -22.7% (inactive) | 8.3% (inactive) | 27.5% (active) |
| CNC1(C)C2CCC(C2)C1(C)C (centres undefined) | 95.9% (inactive) and 84% (inactive) | 76% and 101% | 0% (inactive) | 0.9 (inactive) | 0.3% (inactive) | -2.6 | 3.5% (inactive) | -6% (inactive) | -1.8% (inactive) | 4.9% (inactive) | 15.7% (inactive) | 8.7% (inactive) | 1.8% (inactive) | -9.67% (inactive) |
| C[N+](C)(C)CCCCCC[N+](C)(C)C | 28% (inactive) and 143% (inactive) and 127% (inactive) | 48% and 87.6% and 90.7% | 0% (inactive) and -2% (inactive) | 1 (inactive) | -0.3% (inactive) | -1.6 | 0.75% (inactive) | 10.7% (inactive) | -10.2% (inactive) | -1.6% (inactive) | 13.3% (inactive) | -4.3% (inactive) | 5.4% (inactive) | 12.6% (inactive) |
| CCCCCN(CCCCC)C(=O)C(CCC(=O)O)NC(=O)c1ccc(Cl)c(Cl)c1 (centres undefined) | 72.3% (inactive) and 35.5% (inactive) | 92.1% and 74.5% | -5% (inactive) | 0.9 (inactive) | -0.8% (inactive) | -0.1 | 2.8% (inactive) | -12.2% (inactive) | 4.7% (inactive) | 6.6% (inactive) | 4.6% (inactive) | 40.9% (inactive) | 38.9% (inactive) | 2.64% (inactive) |
